In the supplement of paper PMC13380429:

Tested on: Vero E6 infected with SARS-CoV-2
Assay: inhibition of SARS-CoV-2 cytopathic effect; higher = more antiviral protection, active = above 15
Settings: 48 h

Measured: inhibition of SARS-CoV-2 cytopathic effect

N#Cc1ncccn1 [2-cyanopyrimidine]
inactive: 1 nM 4.29% | 8.33 nM 5.63% | 100 nM 4.71% | 833.33 nM 6.33% | 10000 nM 4.34%

COc1c(C)c2c(c(O)c1C/C=C(\C)CCC(=O)O)C(=O)OC2 [mycophenolic-acid]
inactive: 1 nM -0.65% | 8.33 nM -1.16% | 100 nM 0.96% | 833.33 nM 2.06% | 10000 nM 12.9%

CN(C)C(=S)SC(=S)N(C)C [tetramethylthiuram-monosulfide]
inactive: 1 nM -5.07% | 8.33 nM -6.29% | 100 nM -7.33% | 833.33 nM 11.9% | 10000 nM 10%

CC[C@@H]1C(=O)OC[C@@H]1Cc1cncn1C [pilocarpine]
inactive: 1 nM 0.9% | 8.33 nM 1.12% | 100 nM 1.22% | 833.33 nM 3.49% | 10000 nM 3.05%

CC(C)N(CCCCOCC(=O)NS(C)(=O)=O)c1cnc(-c2ccccc2)c(-c2ccccc2)n1 [selexipag]
inactive: 1 nM -0.52% | 8.33 nM -1.02% | 100 nM -0.43% | 833.33 nM -0.43% | 10000 nM -1.53%

CC(=O)C(=Cc1cc(O)c(O)c([N+](=O)[O-])c1)C(C)=O [nitecapone]
inactive: 1 nM -1.48% | 8.33 nM 2.97% | 100 nM 1.47% | 833.33 nM -1.89% | 10000 nM -6.91%

Cc1cccc(C(=O)NCN2CCN(c3ccccc3C#N)CC2)c1
inactive: 1 nM -2.23% | 8.33 nM 0.9% | 100 nM -0.16% | 833.33 nM 0.2% | 10000 nM 0.79%
